Several values for one entry are separate records, joined by “and”; a condition that tells them apart may be missing. Identical values can stand only once. Results filed as inconclusive are left out. Where a call stands in place of a potency, no number is given. Activity calls are given as the source filed them. Calls come from the whole dose curve; as a rule, active = well fitted inhibition curve with a large enough effect; inconclusive = small, poorly fitted or top-dose-only effect; inactive = flat fitted curve, though single readings scatter.
Assays:
Assay in all cases: qHTS profiling for inhibitors of Plasmodium falciparum proliferation (AID 504749); note: nearly all actives have a fitted effect of over 60% in size
Settings in all cases: P. falciparum in erythrocytes, SYBR Green DNA, 72 h; series mostly up to 28.7 µM
DIV14 = test system: DIV14
In short: (§1)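 Readout was DNA-dye fluorescence from lysed cultures, ex 485/em 535 nm. Parasitized red cells had grown 72 h with compound; data scaled between 0.29 uM artemisinin and DMSO wells and corrected using vehicle-only plates.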

DIV17 = test system: DIV17
In short: as §1

DIV30 = test system: DIV30
In short: as §1

Dd2 = test system: Dd2
In short: as §1

ECU = test system: ECU
In short: as §1

FAB9 = test system: FAB9
In short: as §1

GB4 = test system: GB4
In short: as §1

HB3 = test system: HB3
In short: as §1

ICS = test system: ICS
In short: as §1

JCK = test system: JCK
In short: as §1

N140 = test system: N140
In short: as §1

P93_24 = test system: P93_24
In short: as §1

P94_40 = test system: P94_40
In short: as §1

PAD = test system: PAD
In short: as §1

PC15 = test system: PC15
In short: as §1

PC26 = test system: PC26
In short: as §1

PC49 = test system: PC49
In short: as §1

SC27B = test system: SC27B
In short: as §1

TAB109 = test system: TAB109
In short: as §1

TAB113 = test system: TAB113
In short: as §1
Potency is the fitted concentration of half-maximal effect.

C[N+](C)(C)CCOC(=O)C(O)(c1ccccc1)c1ccccc1
Potency (DIV14): inactive | Potency (DIV17): inactive | Potency (DIV30): inactive | Potency (Dd2): inactive | Potency (ECU): inactive | Potency (FAB9): inactive | Potency (GB4): inactive | Potency (HB3): inactive | Potency (ICS): inactive | Potency (JCK): inactive | Potency (N140): inactive | Potency (P93_24): inactive | Potency (P94_40): inactive | Potency (PAD): inactive | Potency (PC15): inactive | Potency (PC26): inactive | Potency (PC49): inactive | Potency (SC27B): inactive | Potency (TAB109): inactive | Potency (TAB113): inactive

C[N+]1(CCC(C(N)=O)(c2ccccc2)c2ccccc2)CCCCC1
Potency (DIV14): inactive | Potency (DIV17): inactive | Potency (DIV30): inactive | Potency (Dd2): inactive | Potency (ECU): inactive | Potency (FAB9): inactive | Potency (GB4): inactive | Potency (HB3): inactive | Potency (ICS): inactive | Potency (JCK): inactive | Potency (N140): inactive | Potency (P93_24): inactive | Potency (P94_40): inactive | Potency (PAD): inactive | Potency (PC15): inactive | Potency (PC26): inactive | Potency (PC49): inactive | Potency (SC27B): inactive | Potency (TAB109): inactive | Potency (TAB113): inactive

CCS(=O)(=O)C(C)(C)S(=O)(=O)CC
Potency (DIV14): inactive | Potency (DIV17): inactive | Potency (DIV30): inactive | Potency (Dd2): inactive | Potency (ECU): inactive | Potency (FAB9): inactive | Potency (GB4): inactive | Potency (HB3): inactive | Potency (ICS): inactive | Potency (JCK): inactive | Potency (N140): inactive | Potency (P93_24): inactive | Potency (P94_40): inactive | Potency (PAD): inactive | Potency (PC15): inactive | Potency (PC26): inactive | Potency (PC49): inactive | Potency (SC27B): inactive | Potency (TAB109): inactive | Potency (TAB113): inactive

CCOC(=O)NC(O)C(Cl)(Cl)Cl (stereo not drawn)
Potency (DIV14): inactive | Potency (DIV17): inactive | Potency (DIV30): inactive | Potency (Dd2): inactive | Potency (ECU): inactive | Potency (FAB9): inactive | Potency (GB4): inactive | Potency (HB3): inactive | Potency (ICS): inactive | Potency (JCK): inactive | Potency (N140): inactive | Potency (P93_24): inactive | Potency (P94_40): inactive | Potency (PAD): inactive | Potency (PC15): inactive | Potency (PC26): inactive | Potency (PC49): inactive | Potency (SC27B): inactive | Potency (TAB109): inactive | Potency (TAB113): inactive

CC[n+]1c(-c2ccccc2)c2cc(N)ccc2c2ccc(N)cc21
Potency (DIV14): 53.6 nM (active) and 107 nM (active) | Potency (DIV17): 53.6 nM (active) and 151 nM (active) | Potency (DIV30): 426 nM (active) and 1.9 µM (active) | Potency (Dd2): 20 nM (active) and 100 nM (active) | Potency (ECU): 141 nM (active) and 447 nM (active) | Potency (FAB9): 79.4 nM (active) and 89.1 nM (active) | Potency (GB4): 75.7 nM (active) and 169 nM (active) | Potency (HB3): 126 nM (active) and 316 nM (active) | Potency (ICS): 44.7 nM (active) and 126 nM (active) | Potency (JCK): 79.4 nM (active) and 282 nM (active) | Potency (N140): 141 nM (active) and 316 nM (active) | Potency (P93_24): 63.1 nM (active) and 158 nM (active) | Potency (P94_40): 70.8 nM (active) and 355 nM (active) | Potency (PAD): 199 nM (active) and 316 nM (active) | Potency (PC15): 251 nM (active) and 891 nM (active) | Potency (PC26): 1.51 µM (active) and 2.13 µM (active) | Potency (PC49): 178 nM (active) and 316 nM (active) | Potency (SC27B): 126 nM (active) and 355 nM (active) | Potency (TAB109): 70.8 nM (active) and 158 nM (active) | Potency (TAB113): 100 nM (active) and 316 nM (active)

CCNc1nc(Cl)nc(NCC)n1
Potency (DIV14): inactive | Potency (DIV17): inactive | Potency (DIV30): inactive | Potency (Dd2): inactive | Potency (ECU): inactive | Potency (FAB9): inactive | Potency (GB4): inactive | Potency (HB3): inactive | Potency (ICS): inactive | Potency (JCK): inactive | Potency (N140): inactive | Potency (P93_24): inactive | Potency (P94_40): inactive | Potency (PAD): inactive | Potency (PC15): inactive | Potency (PC26): inactive | Potency (PC49): inactive | Potency (SC27B): inactive | Potency (TAB109): inactive | Potency (TAB113): inactive

COC(=O)C1=CCCN(C)C1
Potency (DIV14): inactive | Potency (DIV17): inactive | Potency (DIV30): inactive | Potency (Dd2): inactive | Potency (ECU): inactive | Potency (FAB9): inactive | Potency (GB4): inactive | Potency (HB3): inactive | Potency (ICS): inactive | Potency (JCK): inactive | Potency (N140): inactive | Potency (P93_24): inactive | Potency (P94_40): inactive | Potency (PAD): inactive | Potency (PC15): inactive | Potency (PC26): inactive | Potency (PC49): inactive | Potency (SC27B): inactive | Potency (TAB109): inactive | Potency (TAB113): inactive

Cc1ncc2n1-c1ccc(Cl)cc1C(c1ccccc1F)=NC2
Potency (DIV14): inactive | Potency (DIV17): inactive | Potency (DIV30): inactive | Potency (Dd2): inactive | Potency (ECU): inactive | Potency (FAB9): inactive | Potency (GB4): inactive | Potency (HB3): inactive | Potency (ICS): inactive | Potency (JCK): inactive | Potency (N140): inactive | Potency (P93_24): inactive | Potency (P94_40): inactive | Potency (PAD): inactive | Potency (PC15): inactive | Potency (PC26): inactive | Potency (PC49): inactive | Potency (SC27B): inactive | Potency (TAB109): inactive | Potency (TAB113): inactive

OC(O)C(Cl)(Cl)Cl
Potency (DIV14): inactive | Potency (DIV17): inactive | Potency (DIV30): inactive | Potency (Dd2): inactive | Potency (ECU): inactive | Potency (FAB9): inactive | Potency (GB4): inactive | Potency (HB3): inactive | Potency (ICS): inactive | Potency (JCK): inactive | Potency (N140): inactive | Potency (P93_24): inactive | Potency (P94_40): inactive | Potency (PAD): inactive | Potency (PC15): inactive | Potency (PC26): inactive | Potency (PC49): inactive | Potency (SC27B): inactive | Potency (TAB109): inactive | Potency (TAB113): inactive

CCN(CC)C(C)C(=O)c1ccccc1 (stereo not drawn)
Potency (DIV14): inactive | Potency (DIV17): inactive | Potency (DIV30): inactive | Potency (Dd2): inactive | Potency (ECU): inactive | Potency (FAB9): inactive | Potency (GB4): inactive | Potency (HB3): inactive | Potency (ICS): inactive | Potency (JCK): inactive | Potency (N140): inactive | Potency (P93_24): inactive | Potency (P94_40): inactive | Potency (PAD): inactive | Potency (PC15): inactive | Potency (PC26): inactive | Potency (PC49): inactive | Potency (SC27B): inactive | Potency (TAB109): inactive

C[C@H]1C(=O)O[C@@H]2CCN3CC=C(COC(=O)[C@](C)(O)[C@]1(C)O)[C@H]23
Potency (DIV14): inactive | Potency (DIV17): inactive | Potency (DIV30): inactive | Potency (Dd2): inactive | Potency (ECU): inactive | Potency (FAB9): inactive | Potency (GB4): inactive | Potency (HB3): inactive | Potency (ICS): inactive | Potency (JCK): inactive | Potency (N140): inactive | Potency (P93_24): inactive | Potency (P94_40): inactive | Potency (PAD): inactive | Potency (PC15): inactive | Potency (PC26): inactive | Potency (PC49): inactive | Potency (SC27B): inactive | Potency (TAB113): inactive

CC(C)C(Br)C(=O)NC(N)=O (stereo not drawn)
Potency (DIV14): inactive | Potency (DIV17): inactive | Potency (DIV30): inactive | Potency (Dd2): inactive | Potency (ECU): inactive | Potency (FAB9): inactive | Potency (GB4): inactive | Potency (HB3): inactive | Potency (ICS): inactive | Potency (JCK): inactive | Potency (N140): inactive | Potency (P93_24): inactive | Potency (P94_40): inactive | Potency (PAD): inactive | Potency (PC15): inactive | Potency (PC26): inactive | Potency (PC49): inactive | Potency (SC27B): inactive | Potency (TAB109): inactive | Potency (TAB113): inactive

Reference: PubChem BioAssay (NCATS)
